Assay outcomes (PubChem)
Shown are actives, neighbours in structure and some others; about 2% of the full set was active somewhere.
JMJD2E inh – blocks human JMJD2E demethylase activity; B2RXH2; 230,000 tested, 1.6% active; JMJD2E catalytic domain, FDH-coupled NADH fluorescence (FDH is formaldehyde dehydrogenase); Potency, µM (top dose mostly 57.1 µM), for inactives: at the top dose activity change, negative = inhibition, hits mostly inhibitors; active means well fitted inhibition curve with a large enough effect, not every such curve was filed as active; inconclusive means small, poorly fitted or top-dose-only effect, or another doubt; inactive means no such curve, though single readings can be large or run the other way;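 further: potency means the concentration at half of the fitted maximal effect; 0% = wells with enzyme and -100% = buffer wells without enzyme; nearly all actives have a fitted effect of over 50% in size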
Target sequence (B2RXH2 1-337 limits assumed): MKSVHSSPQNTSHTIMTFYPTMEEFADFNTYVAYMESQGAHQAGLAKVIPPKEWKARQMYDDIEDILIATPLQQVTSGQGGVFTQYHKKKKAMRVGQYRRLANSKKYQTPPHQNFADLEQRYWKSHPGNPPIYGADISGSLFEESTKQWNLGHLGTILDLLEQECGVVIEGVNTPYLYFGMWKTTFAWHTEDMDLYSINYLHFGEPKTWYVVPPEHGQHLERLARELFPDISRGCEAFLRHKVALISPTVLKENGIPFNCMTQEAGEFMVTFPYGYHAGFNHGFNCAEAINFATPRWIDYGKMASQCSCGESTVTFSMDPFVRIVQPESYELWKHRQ
TexasRed fluor – counter-screen for TRb-SRC2 inhibitors: fluorescence interference | AID 1479 | 280,000 tested, 0.29% active | Potency, µM (series often up to 106 µM), inactives show at the top dose fluorescence change, negative = quenching | TRb/SRC2 Texas Red total fluorescence interference; active means well fitted curve in either direction with a large enough effect; inconclusive means small, poorly fitted or top-dose-only effect; further: potency means the concentration at half of the fitted maximal effect; on the % scale 0 is the no-effect control and ±100 the full control effect
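Human TRb ligand-binding domain at 0.6 uM with 20 nM Texas Red SRC2 peptide in Tris buffer containing 1 uM T3 and 5% DMSO, incubated with compound 5 h at ambient temperature. Total fluorescence (555/632 nm) calculated as parallel + 2 × perpendicular.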
TRb-SRC2 inh – disrupts binding of human TR beta to SRC2. P10828. TRbeta-SRC2 peptide binding, fluorescence polarization; receptor liganded with 1 µM T3. Potency, µM (top dose mostly 106 µM), without a hit: at the top dose activity change, negative = inhibition, most hits filed as inhibitors. 280,000 tested, 0.065% active. AID 1469;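 further: potency means the concentration at half of the fitted maximal effect; plate controls were bound peptide for no effect and peptide without receptor for full effect; nearly all actives have a fitted effect of over 50% in size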
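Fluorescence polarization of 20 nM Texas Red SRC2 peptide with 0.6 uM human TRb ligand-binding domain, in Tris buffer with 1uM T3 and 5% DMSO. Incubated 5 hr ambient; normalized to unbound and bound controls.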
FBPA coupling cs – inhibits coupling enzyme system, counter-screen for aldolase hits. coupling enzyme system counterscreen, AmpLite Red fluorescence. activity change, negative = inhibition, % at 58.2 µM, hits read low. 290,000 tested, 0.67% active; in the data active means activity change below about -30%; further: on the % scale 0 is the no-effect control and ±100 the full control effect
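Compounds tested against the coupling enzymes alone at 57.5 uM final; readout was AmpLite Red fluorescence (525/598 nm) after 20 min at RT.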
HTT aggregate – inhibitors of mutant huntingtin aggregate formation in PC12 cells. PC12 HttQ103-GFP aggregates, Acumen cytometry, 40 h. Potency, µM (top dose mostly 46.1 µM), inactives show at the top dose activity change, negative = inhibition, most hits filed as inhibitors. 220,000 tested, 1.1% active. AID 1688; further: potency means the concentration at half of the fitted maximal effect; on the % scale 0 is the no-effect control and ±100 the full control effect; nearly all actives have a fitted effect of over 60% in size
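Ecdysone-promoter PC12 model expressing HTT exon 1 Q103 fused to GFP, induced by tebufenozide at 100 nM final. Compounds titrated; aggregates sized 1–25 µm scored on a 488 nm laser cytometer.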
HTT cytoprotect – Huntington cell model cytoprotection by ATP luminescence | AID 1471 | PC12 HTT-Q103 induced, cytoprotection, ATP luminescence, 40 h | Potency, µM (highest dose often 56.4 µM), for inactives: cytoprotection (ATP increase), most hits filed as activators | 230,000 tested, 0.14% active; further: potency means the concentration at half of the fitted maximal effect; % of control where 0% means no effect; nearly all actives have a fitted effect of over 45% in size
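Quantitative HTS on tebufenozide-induced (100 nM) PC12 cells expressing HTTQ103 exon 1–GFP; compounds tested as a concentration series; survival measured via cellular ATP.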
Starred values were filed as active, the others as inactive; ? = inconclusive; . = not tested or not shown; [ ] = dose if it differs, or a comment. Unless noted, the call rests on the fitted dose curve; in most records, active means well fitted curve in the direction sought with a large enough effect; inconclusive means small, poorly fitted or top-dose-only effect, or another doubt; inactive means no such curve, though single readings can be large; an effect the other way counts as inactive or inconclusive.

SMILES	JMJD2E inh	TexasRed fluor	TRb-SRC2 inh	FBPA coupling cs	HTT aggregate	HTT cytoprotect
O[C@@H]1COC2[C@@H](O)CO[C@@H]21 (some centres undefined)	.	?	-23%	0	.	.
COc1ccc(NC(=O)c2cc(-c3ccc(O)cc3)on2)cc1OC	.	.	.	.	.	-8%
CCOC(=O)C1=C(C)OC(N)=C(C#N)C1c1c(C)nn(-c2ccccc2)c1Cl (centres undefined)	?	0%	-12%	-51*	7%	-7%[10 µM]
O=C(NC(=S)Nc1ccccc1N1CCCCC1)c1ccco1	-10%	0%	-12%	3	16%	26%[10 µM]
COc1ccccc1Cc1nc2ccccc2nc1SCC(=O)N(C)c1ccc(F)cc1	.	-1%	-3%	.	.	.
CC[n+]1c(C)sc2c3ccsc3ccc21	-6%	-1%	0%	2	-18%	-10%[10 µM]
O=C(O)/C=C/C(=O)Nc1ccc(SC(F)(F)C(F)(F)C(F)(F)F)cc1	-21%	0%	32µM*	17	-1%	-57%
O=C(COc1nnnc2ccccc12)N1CCCc2ccccc21	5%	2%	-6%	4	4.5µM*	13%[10 µM]
C=C[C@@H](C1=CC(=O)C(OC)=C(OC)C1=O)c1ccccc1	?	-2%	-6%	-45*	.	?
O=C(Nc1nc(-c2ccc(F)cc2)cs1)c1cnccn1	6%	1%	-4%	-2	10µM*	1%[10 µM]
O=C(CN1C(=O)CC(c2ccco2)Sc2ccccc21)Nc1ccc(OC(F)(F)F)cc1 (centres undefined)	.	-24%	-5%	.	.	.
COc1ccccc1NC(=O)N1CCN(c2cccc(C(F)(F)F)c2)CC1	8%	-1%	10%	-1	7%	4%
COc1c(O)c(O)c2oc(-c3ccccc3)cc(=O)c2c1OC	32µM*	-7%	-1%	3	11%[9.22 µM]	24%[10 µM]
COCCn1c(=NC(=O)c2ccc(S(=O)(=O)N3CCc4ccccc4C3)cc2)sc2cc(S(N)(=O)=O)ccc21	4µM*	-2%	2%	0	19%	.
CN(C)C(=O)c1ccc2c(c1[N+](=O)[O-])C(=O)c1ccccc1C2=O	8%	-1%	6%	-43*	0%	-7%[10 µM]
CCCOC(=O)c1cc(O)c(O)c(O)c1	.	-5%[201 µM]	4%[201 µM]	.	.	.
Cc1ccc(-n2c(C)cc(/C=C3\NC(=O)NC3=O)c2C)c(C)c1	25µM*	-4%	-1%	-6	12%	.
Cc1ccc2occ(CC(=O)N(Cc3ccc(Cl)cc3)Cc3ccco3)c2c1	.	0.35µM*[quencher]	?	.	.	.
O=C(Cn1cc(SCc2c(F)cccc2Cl)c2ccccc21)N1CCCCC1	.	0%	0%	.	.	.
O=S(=O)(O)c1cc(N=Nc2cccc3ccccc23)c(O)c2ncccc12	.	.	.	.	.	-7%[10 µM]
Cc1cc2c(c3oc(=O)c4ccccc4c13)CN(Cc1ccc(F)cc1)CO2	.	-10%	2%	.	.	.
CCCCCCn1c(=O)[nH]c2c(c1=O)CCC2	-2%	-1%	-4%	2	-11%[9.22 µM]	12%[10 µM]
CCOc1ccccc1-n1c(N)c(C(=O)OC)c2nc3ccccc3nc21	.	-3%	9%	.	.	.
Fc1ccc(-c2nnc(CN3CCN(c4ncc(C(F)(F)F)cc4Cl)CC3)o2)cc1	-1%	-2%	0%	-1	13µM*	-18%[0.074 µM]
